# Assay results published in PubChem BioAssay.
# “And” between values parts separate entries of the source, which are not always exact repeats. Equal values may be shown once. A number with no mark means an inactive call. The source made the active and inactive calls.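 How the source made its calls: active means mean inhibition above 46.68%, the untreated control wells mean plus 3 SD; inactive means the rest.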
# Target: Nuclear receptor coactivator 1 (Homo sapiens) (UniProt Q15788)
# Experiment: NCOA1 GAL4-fusion reporter inhibition – cell-based, luminescence, quadruplicate, confirmation (AID 588820);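 further: 0% = DMSO wells and 100% = gossypol 36 µM treated wells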
# Conditions: HEK293 GAL4-SRC1 luciferase reporter, at 3.6 µM, hits give high values
# Nuclear receptor coactivator 1 (Homo sapiens), sequence (Q15788 whole entry, looked up, the tested form may be a part): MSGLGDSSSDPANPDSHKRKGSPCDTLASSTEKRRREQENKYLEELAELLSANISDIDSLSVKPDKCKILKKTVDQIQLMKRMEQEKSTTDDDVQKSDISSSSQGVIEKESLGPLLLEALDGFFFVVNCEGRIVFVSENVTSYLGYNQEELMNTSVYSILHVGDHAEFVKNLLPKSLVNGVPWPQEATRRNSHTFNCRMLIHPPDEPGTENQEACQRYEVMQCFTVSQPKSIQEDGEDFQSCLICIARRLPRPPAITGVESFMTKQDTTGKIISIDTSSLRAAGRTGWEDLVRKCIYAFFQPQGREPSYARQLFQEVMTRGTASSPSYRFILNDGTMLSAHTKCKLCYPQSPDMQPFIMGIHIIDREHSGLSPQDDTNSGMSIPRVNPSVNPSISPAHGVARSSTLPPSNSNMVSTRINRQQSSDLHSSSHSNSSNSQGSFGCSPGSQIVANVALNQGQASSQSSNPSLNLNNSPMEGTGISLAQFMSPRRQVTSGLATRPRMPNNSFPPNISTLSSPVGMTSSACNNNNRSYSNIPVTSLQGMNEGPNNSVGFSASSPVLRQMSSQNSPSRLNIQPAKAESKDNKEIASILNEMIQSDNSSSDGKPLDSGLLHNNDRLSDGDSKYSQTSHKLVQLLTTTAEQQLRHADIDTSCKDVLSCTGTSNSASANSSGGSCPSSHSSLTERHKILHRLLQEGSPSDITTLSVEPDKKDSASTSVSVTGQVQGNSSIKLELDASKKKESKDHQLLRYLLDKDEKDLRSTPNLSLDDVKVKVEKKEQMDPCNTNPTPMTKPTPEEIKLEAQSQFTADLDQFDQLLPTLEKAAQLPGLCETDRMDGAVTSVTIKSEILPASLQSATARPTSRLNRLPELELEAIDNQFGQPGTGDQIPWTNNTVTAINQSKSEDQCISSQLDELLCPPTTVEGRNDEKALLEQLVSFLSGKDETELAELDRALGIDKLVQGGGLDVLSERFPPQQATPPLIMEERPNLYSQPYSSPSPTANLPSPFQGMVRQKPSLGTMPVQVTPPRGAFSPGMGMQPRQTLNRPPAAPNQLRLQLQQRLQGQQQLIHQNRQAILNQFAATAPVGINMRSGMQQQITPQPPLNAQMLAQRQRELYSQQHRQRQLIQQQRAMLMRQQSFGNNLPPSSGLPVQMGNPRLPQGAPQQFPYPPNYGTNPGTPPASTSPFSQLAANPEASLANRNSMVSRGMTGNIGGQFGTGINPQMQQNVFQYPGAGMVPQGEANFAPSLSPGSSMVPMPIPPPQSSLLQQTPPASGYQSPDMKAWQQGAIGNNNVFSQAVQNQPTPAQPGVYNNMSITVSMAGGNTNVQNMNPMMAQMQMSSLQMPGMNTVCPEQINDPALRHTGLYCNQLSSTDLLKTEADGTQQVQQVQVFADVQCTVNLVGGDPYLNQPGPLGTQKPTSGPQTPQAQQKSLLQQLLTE
row,Structure (SMILES),inhibition
1,COc1ccc(N(C(=O)CCl)C(C(=O)NC2CCCCC2)c2cccnc2)cc1 (centres undefined),38.8%
2,O=S(=O)(Nc1cc(Sc2ncn[nH]2)c(O)c2ccccc12)c1ccccc1,-20.2%
3,COCC(C)n1c(C)cc(C(=O)COC(=O)c2cccn2C)c1C (centres undefined),-58.2%
4,Brc1ccc2ncnc(Nc3ccc(N4CCOCC4)cc3)c2c1,59.7% (active)
5,CC1CCN(C2=NC(=O)/C(=C/c3ccccc3F)S2)CC1,-2.11%
6,CC(=C/c1ccccc1)/C=N/n1c(-c2ccncc2)n[nH]c1=S,66.1% (active)
7,COCCn1c(C)cc(C2=NNC(=NC3CC3)SC2)c1C,85.7% (active)
8,CC(=O)/C(N=Nc1ccc2c(c1)OCCO2)=C(\C)O,22.6%
9,c1ccc(CCc2nn3c(-c4ccncc4)nnc3s2)cc1,57.3% (active)
10,COCCn1c(C)cc(C(=O)COc2ccc(C)nc2[N+](=O)[O-])c1C,12.1%
11,COc1ccc(-c2cc(=O)oc3c(C)c(O)ccc23)cc1,50.3% (active)
12,N#CC(C#N)c1ccnc2ccccc12,64.1% (active)
13,Nc1ncnc(N2CCc3ccccc32)c1[N+](=O)[O-],75.9% (active)
14,CN1CCN(c2ccc(NC(=O)N3CCc4ccccc43)cc2)CC1,-43.7%
15,CS(=O)(=O)N(CCC#N)Cc1ccc(/C=C2\C(=O)Nc3ccccc32)o1,52.9% (active)
16,O=C(NC1CCCCC1)C(c1cccnc1)N(C(=O)CCl)c1ccc(F)cc1 (centres undefined),20.8%
17,C=C1C(=O)O[C@H]2C[C@H]1[C@@H](OC(C)=O)C/C(C)=C/CC/C(C)=C\CC[C@]2(C)O,37%
18,Cc1cc(N2CCOCC2)c2c(N)c(Br)cc(C)c2n1,76.3% (active)
19,Nc1ncccc1C(=O)OCC(=O)N1CCN(S(=O)(=O)c2ccc(Cl)cc2)CC1,23.2%
20,Cc1nc(SCC(=O)Nc2nc3ccccc3s2)c(C#N)c(C)c1C,82.4% (active)

row,Structure (SMILES),inhibition
1,CC(C)(CO)CNc1ccn2nccc2n1,67.4% (active)
2,CCN(CC)c1ccc(/C=N/Nc2nc(C)cc(=O)[nH]2)c(O)c1,67.1% (active)
3,CCOc1cc(/C=C2\COc3ccccc3C2=O)cc(Br)c1OCC(=O)N(C)C,22.3%
4,CCOc1ccc(Nc2ncnc3ccc([N+](=O)[O-])cc23)cc1,65.8% (active)
5,Nc1ccc(-c2nc3c(Cl)cc(N)cc3[nH]2)cc1,-18.9%
6,Cn1nc(C(F)(F)F)c(C#N)c1N1CCN(c2ccccc2)CC1,35.6%
7,CC1=C(C(=O)OCc2ccc3c(c2)OCO3)C(c2ccc(O)c([N+](=O)[O-])c2)NC(=O)N1 (centres undefined),58.6% (active)
8,Cc1ccc(-n2c(C)c([N+](=O)[O-])c3ccc(O)c(CN(C)C)c32)cc1,63.4% (active)
9,COc1ccc(-n2c(C)c([N+](=O)[O-])c3ccc(O)c(CN4CCCCC4)c32)cc1,54.9% (active)
10,CCN(CC)Cc1c(O)ccc2c([N+](=O)[O-])c(C)n(-c3ccc(OC)cc3)c12,68.7% (active)
11,Cc1cc(C(=O)CN2C(=O)c3ccccc3S2(=O)=O)c(C)n1C(C)C,-24.8%
12,NNC(=O)c1cc2ccccc2cc1O,37.5%
13,CC(C)(C)OC(=O)NCCCCCNC(=O)c1nc[nH]c1C(=O)NCCCCCNC(=O)OC(C)(C)C,-20%
14,Cc1cc(Sc2nnc(/N=C/N(C)C)s2)c2ccccc2n1,2.4%
15,COc1cccc(NC(=O)Nc2nc(-c3ccc(OC)c(OC)c3)cs2)c1,37.4%
16,CCCN(CC(=O)Nc1ccccc1C)C(=O)CCl,48.8% (active)
17,CC(=O)c1sc(NC(=O)C2(F)C(F)(F)C(F)(F)C(F)(F)C(F)(F)C2(F)F)nc1C,60.4% (active)
18,c1ccc(CNc2ncnc3ccccc23)cc1,17.6% and 34.3%
19,Cc1ccc(Sc2c(C=O)c3ccccc3n2C)cc1,54% (active)
